The text below walks through data of PubChem BioAssay AID488789 (Broad Institute, 2010).

Structures are written as SMILES. Results with a measured potency or affinity are listed apart. Inconclusive results are not listed. Active and inactive are the calls of the source.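 The calls were made as follows: active = samples whose fitted half-maximal inhibition concentration is no more than ten times the top valid dose tested; inconclusive = flat response between -70 and -30, or invalid curve fit; inactive = flat within 30 of zero, potency above limit, or signal rising.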

In the experiment the target is Trypsin (Sus scrofa) (UniProt P00761). Briefly: trypsin protease activity blockade – biochemical, quenched peptide fluorescence, cherry-pick, selectivity assay for Rce1 protease inhibitor project, dose response (AID 488789).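 Also: more negative means stronger trypsin inhibition.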 The conditions noted are these: porcine trypsin, quenched peptide cleavage fluorescence; series mostly up to 10 µM.
Chain of Trypsin (Sus scrofa) (P00761 whole entry, looked up): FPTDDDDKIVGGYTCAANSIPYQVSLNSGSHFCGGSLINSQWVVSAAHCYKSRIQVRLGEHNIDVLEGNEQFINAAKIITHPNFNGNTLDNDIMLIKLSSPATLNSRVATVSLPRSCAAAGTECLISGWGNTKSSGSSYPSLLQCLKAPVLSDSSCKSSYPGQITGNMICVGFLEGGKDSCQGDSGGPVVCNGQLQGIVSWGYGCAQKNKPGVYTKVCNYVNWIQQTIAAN
Take `CN1CC(C(=O)c2ccc(Cl)cc2)C(c2ccc(Cl)cc2Cl)C1` (stereo not drawn): the result was inactive.

Take `Cc1nccc2c1[nH]c1ccccc12`: the result was inactive.

For the compound `C=CCn1c(O)c(C(CC)=Nc2ccc(N(CC)CC)cc2)c(=O)[nH]c1=O`, the call was inactive.

`Clc1ccc(C[n+]2c(-c3ccccc3)cc(-c3ccccc3)cc2-c2ccccc2)cc1`: the call was inactive.

In the case of `Cc1ccc(-c2cc(-c3ccccc3)cc(-c3ccccc3)[n+]2-c2ccccc2)cc1`, the compound was called inactive.

As to `O=[N+]([O-])c1ccc(C[n+]2c(-c3ccccc3)cc(-c3ccccc3)cc2-c2ccccc2)cc1`, the result was inactive.

In the case of `c1ccc(CCCN2CCN(CCOC(c3ccccc3)c3ccccc3)CC2)cc1`, the outcome was inactive.

Take `CC(=O)OCC[N+](C)(C)C`: the call was inactive.

Consider `CCOc1ccc(C2C(C#N)=C(N)Oc3c2c(=O)oc2ccccc32)cc1` (stereo not drawn), for which the call was inactive.

As for `CCOC(=O)[C@@H]1[C@H]2COc3ccc(Br)cc3[C@@H]2N2C(=O)N(c3cccc(C)c3)C(=O)[C@]12C`, the outcome was inactive.

In the case of `Cc1ccnc(-n2c(-c3ccco3)nc3ccccc3c2=O)c1`, the outcome was inactive.

With `CN1CCN(c2ccc([N+](=O)[O-])c(Sc3nncn3C)c2)CC1`, the result was inactive.

For the compound `C=CC[N+]1(C)CC[C@]23c4c5ccc(O)c4O[C@H]2C(=O)CC[C@@]3(O)[C@H]1C5` (stereo partly drawn), the compound was classed as inactive.
